Test results from the supplement of paper PMC6555819.

Experiments:
Experiment in all cases: PBM binding z-score (relative to random genomic background probes); higher = stronger binding; sequences stand for … in GC…GCGATTGACAGCGTAGAATGAAGG
[1] = system: PPARg:RXRa IVT, anti-PPARg (NR concentration 270 nM, RXRa partner concentration 90 nM)
Outline: (§1)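 Binding z-scores were set against random background probes. The data came from custom Agilent 4×180K protein-binding microarrays carrying double-stranded probes with 34-nt variable regions, incubated 1 h with ligand-free nuclear receptor dimers. Partner-specific antibodies detected binding, and scanned fluorescence was regression-normalized.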

[2] = system: PPARg DBDmut:RXRa IVT, anti-PPARg (DBD mutation: PPARg1 K132A/R137A, NR concentration 270 nM, RXRa partner concentration 90 nM)
Outline: as §1

[3] = system: PPARg DBDmut IVT, anti-PPARg (DBD mutation: PPARg1 K132A/R137A, NR concentration 270 nM)
Outline: as §1

[4] = system: PPARg homodimer (NR concentration 180 nM)
Outline: as §1

[5] = system: PXR:RXRa (NR concentration 270 nM, RXRa partner concentration 90 nM)
Outline: as §1

[6] = system: PXR homodimer (NR concentration 270 nM)
Outline: as §1

[7] = system: RARa:RXR (NR concentration 270 nM, RXRa partner concentration 90 nM)
Outline: as §1

[8] = system: RARa homodimer (NR concentration 270 nM)
Outline: as §1

[9] = system: RARb:RXRa (NR concentration 270 nM, RXRa partner concentration 90 nM)
Outline: as §1

[10] = system: RARb homodimer (NR concentration 270 nM)
Outline: as §1

[11] = system: RARg:RXRa (NR concentration 270 nM, RXRa partner concentration 90 nM)
Outline: as §1

[12] = system: RARg homodimer (NR concentration 270 nM)
Outline: as §1

[13] = system: RXRa DBDmut IVT, anti-RXR (DBD mutation: RXRa K156A/R161A, NR concentration 90 nM)
Outline: as §1

[14] = system: RXRa homodimer (NR concentration 180 nM)
Outline: as §1

[15] = system: THRa:RXRa (NR concentration 90 nM, RXRa partner concentration 90 nM)
Outline: as §1

[16] = system: THRa homodimer (NR concentration 90 nM)
Outline: as §1

[17] = system: VDR homodimer (NR concentration 270 nM)
Outline: as §1

Sequence	PBM binding z-score [1]	PBM binding z-score [2]	PBM binding z-score [3]	PBM binding z-score [4]	PBM binding z-score [5]	PBM binding z-score [6]	PBM binding z-score [7]	PBM binding z-score [8]	PBM binding z-score [9]	PBM binding z-score [10]	PBM binding z-score [11]	PBM binding z-score [12]	PBM binding z-score [13]	PBM binding z-score [14]	PBM binding z-score [15]	PBM binding z-score [16]	PBM binding z-score [17]
TAGCCTAGGTCATACAGGGGCCAGTATAGAAAGC	2.89	0.2	-0.11	1.83	2.1	-0.101	3.56	0.204	3.91	3.38	5.98	4.71	1.04	3.26	3.27	0.799	0.824
CGTCCAAGGTCAAGGTCAATGAAAGAGACTCGAA	5.34	2.6	2.44	4.82	5.3	1.41	5.88	3.2	5.75	4.92	7	7.87	3.91	6.52	4.35	3.41	3.28
TTACCAAGGTGAACGGTCGTTGATGCACGCCTTG	3.55	1.13	0.904	0.997	-0.0425	-0.818	0.693	-0.752	2.03	1.31	0.796	0.84	-0.078	1.24	1.93	0.872	-0.356
CCGAGTTGGTCAAGGTCACACACGCTATAGGTAC	3.09	0.702	0.995	3.6	4.94	5.4	4.96	2.02	4.17	4.42	4.58	4.8	3.18	4.46	4.24	4.39	4.74
CAAACTAGGTCACAAAAGGTCAAAGTCGAATGAC	8.79	3.52	2.98	6.01	6.68	3.59	7.57	3.85	5.37	5.82	7.42	8.02	2.52	7.78	4.76	2.22	3.98
GGAACGAGGGCAAAGTTCATAGCATCTGTCGACG	6.1	0.354	-0.0901	3.42	5.81	4.46	6.65	0.559	4.01	3.75	5.71	3.92	3.54	6.27	3.03	0.017	4.43
CGAACGAGGTCATTGACAGGACAGTGAATAGTAA	5.72	2.22	0.785	3.3	5.28	3.11	5.46	0.884	4.82	3.73	7.11	6.33	4.84	7.11	4.06	2.45	5.66
CCTTACGGGTAACGAGGTTATAGCACGACGAGCG	1.82	-0.344	-1.05	0.604	0.822	0.153	1.3	0.476	0.589	0.484	1.01	0.837	-0.598	1.43	1.35	0.247	0.527
TAGCCTAGGTCGTTCAGGGGCCAGTATAGAAAGC	0.847	-0.279	-0.473	0.19	0.589	-0.665	1.18	-0.836	1.63	1.63	3.43	1.27	0.406	0.583	2.04	-0.169	0.675
CCTACTGGGCCACGAAAGGCCATTGATTCAGTGA	5.01	-0.487	-0.189	0.0675	0.149	-0.378	0.18	-0.712	1.18	1.36	0.332	0.725	-0.292	-0.0677	1.15	-0.457	-0.271
CGTCCAAGGACAATGCTAGGTCAGTGAAAGCATT	0.25	-1.55	-0.865	0.328	0.242	0.0712	0.502	-0.127	2.03	2.48	1.34	1.85	0.603	0.146	2.91	1.91	0.161
CCTACTGGGCCACTAAAGGTCATTGATTCAGTGA	5.37	0.801	0.225	3.43	5.12	1.79	5.18	1.26	3.89	4.55	4.48	4.5	0.757	4.87	3.61	0.905	2.62
TTACCAAGGTGAAAGGTCGTTGCTGCACGCCTTG	5.07	0.655	0.268	1.88	3.88	0.364	5.58	-0.419	3.14	2.59	4.15	1.94	0.854	5.85	3.37	0.758	1.74
TCTTGTAGATCAATAGAAGTTAAGAAAGTGCGCT	0.217	0.211	1.07	0.551	0.615	0.29	0.734	0.368	0.0854	-0.511	0.119	0.155	1.24	0.537	0.00398	-0.786	0.102
AATACAGGGTAACTAGGCCAGAGTAGGTACGAAT	4.67	1.24	0.826	0.854	-0.078	0.0219	-0.00374	0.0183	0.804	0.549	0.64	0.567	-0.0804	0.664	0.631	-0.0802	0.108
TCTCGGAGGACACTAAAGGTCAGAGCTCGACATC	1.59	-0.114	-0.191	2.43	3.8	0.66	4.14	0.456	3.84	4.7	4.4	4.68	1.11	3.98	3.48	1.1	0.787
